Measurements reported in the supplement of paper PMC11732987, “Enantioselective OTUD7B fragment discovery through chemoproteomics screening and high-throughput optimisation” (Communications Chemistry, 2025).

Each compound was assayed against USP14 (UniProt P54578) (assay: log2 ratio of Biotin-Ahx-Ub-VS probe labelling (fragment/DMSO); higher = less target engagement (more negative = stronger competition), active = hit call of the paper (q ≤ 0.05, log2 ratio ≤ -1)). Conditions: compound concentration: 200 uM; treatment time: 3 h.
Protocol: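 Competitive ABPP in HEK293T cell lysate. Lysates were treated with each chloroacetamide fragment at 200 µM for 3 h, then with Biotin-Ahx-Ub-VS (0.5 µM, 1 h), NeutrAvidin-enriched and analysed by diaPASEF LC-MS/MS. Protein LFQ was median-normalised; average log2 ratio is fragment/DMSO from an unpaired t-test (n=3 treated, n=44 DMSO). Hits: q ≤ 0.05, log2 ratio ≤ -1, unique peptides ≥ 2.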

Chain of USP14 (P54578 whole entry, the tested form may be a part): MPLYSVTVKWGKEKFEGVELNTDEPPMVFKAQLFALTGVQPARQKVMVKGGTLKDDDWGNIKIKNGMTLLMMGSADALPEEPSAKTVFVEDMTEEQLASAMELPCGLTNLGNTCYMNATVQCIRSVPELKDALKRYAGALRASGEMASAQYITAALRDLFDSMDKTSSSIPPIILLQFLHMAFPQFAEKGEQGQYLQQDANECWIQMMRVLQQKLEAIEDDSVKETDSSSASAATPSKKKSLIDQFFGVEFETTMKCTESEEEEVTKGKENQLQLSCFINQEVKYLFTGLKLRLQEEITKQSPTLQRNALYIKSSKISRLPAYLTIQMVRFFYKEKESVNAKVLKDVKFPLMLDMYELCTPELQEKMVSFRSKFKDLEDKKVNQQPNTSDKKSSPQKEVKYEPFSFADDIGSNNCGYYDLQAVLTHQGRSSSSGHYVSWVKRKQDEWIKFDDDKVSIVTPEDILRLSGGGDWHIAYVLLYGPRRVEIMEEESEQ

log2 ratio of Biotin-Ahx-Ub-VS probe labelling, inactive:
Cl.O=C(CCl)N[C@H]1C[C@@H](n2cccn2)C1 -0.208
CC1CN(c2ccc(NC(=O)CCl)cc2)CC(C)O1 (configuration not stated) -0.0454
CN(Cc1nc2ccccc2[nH]1)C(=O)CCl.Cl 0.0145
CCC(NC(=O)CCl)c1ccc(Cl)cc1 (configuration not stated) -0.332
O=C(CCl)Nc1cccc2ncccc12 0.338
CC(C)n1nccc1NC(=O)CCl -0.146
Cc1cc(CC(C)NC(=O)CCl)n[nH]1 (configuration not stated) -0.00618
